Data on 40 compounds can be found in PubChem BioAssay AID1739 (National Center for Advancing Translational Sciences (NCATS), 2009).

Molecules are shown by their SMILES. Results filed as inconclusive are left out. The source made the active and inactive calls. The call rests on the fitted dose curve; in most records, active means well fitted inhibition curve with a large enough effect; inconclusive means small, poorly fitted or top-dose-only effect; inactive means flat fitted curve, though single readings scatter.

This test can be described thus: Counterscreen Assay for Enhancers of SMN2 Splice Variant Expression: Modulation of SMN1 Expression. The settings on record: HEK293 SMN1-luciferase reporter, luminescence, 30-36 h; series mostly up to 22.8 µM; activity change, negative = inhibition: at the top concentration. From the text: NIH Chemical Genomics Center [NCGC] NIH Molecular Libraries Probe Production centers Network [MLPCN] MLPCN Grant: R03 MH084179-01 Assay Submitter (PI): Elliot Androphy NCGC Assay Overview: Spinal muscular atrophy (SMA) is caused by insufficient levels of the survival motor neuron protein SMN. The SMN locus on chromosome 5q13 contains two inverted copies of SMN called SMN1 and SMN2 which are 99% identical at the amino acid level. SMN1 is a fully functional protein and SMN2 skips exon 7 90% of the time. Skipping of exon 7 produces non-functional protein product. 10% of the SMN2 protein includes exon 7 and is fully functional. In the SMA disease state, mutations in the SMN1 locus are the cause of the disease state. Because only 10% of SMN2 is of the fully functional form, it is not sufficient to overcome the deficiency produced by the loss of the SMN1 product. A therapy that either increase the amount of SMN2 product made or to increase the inclusion of exon 7 has been proposed for the treatment of SMA. We have designed an assay to identify small molecules that can increase the amount of functional SMN2 product by appending a luciferase reporter gene after the native SMN2 gene, such that inclusion of exon 7 in the expressed product places the luciferase sequence in frame, thus generating functional luciferase enzyme. As a counterscreen for nonspecific modulators of expression, we have run compounds through a similar assay that measures expression of an SMN1-luciferase chimera.
NCGC Assay Protocol Summary: This screen utilizes a luciferase reporter gene assay, combining the promoter with the major portion of the native SMN1 cDNA (exons 1 -7, intron 8 , exon 8 fused to luciferase) stably expressed in HEK293 cells. Compounds that increase luciferase signal presumably enhance expression of the functional SMN1 splice variant. Passaging media contained DMEM w/ glutamax (+phenol red) 10% FCS, 1x pen/strep, 200 ug/ml hygro, 1x sodium pyruvate. Assay media contained DMEM w/ glutamax (-phenol red) 10% FCS, 1x pen strep, 1x pyruvate Sequence, Parameter, Value, Description (1) Cells, 5 uL, 2000 cells/well, 1536 TC treated White solid bottom plate (2) Time, 10-12 hours, 37C 5% CO2 (3) Compound, 23 nl, MLSMR Library (4) Control Compound, 23 nL, Sodium butyrate st 4.5mM (final) conc (5) Time, 30-36 hours, 37C 5% CO2 (6) Reagent, 3 ul, One Glo (TM) from Promega (7) Time, 5-15 minutes, Room temp (8) Detector, Viewlux: luminescent read, 60 second integration, high speed 2x binning Keywords: Spinal muscular atrophy, SMA, SMN2, high throughput screening, MLSMR, MLPCN, NIH Roadmap, qHTS and NCGC
As for `CN(Cc1ccccc1)Cc1c(F)cccc1F`, the “activity change, negative = inhibition” value was -5.6% [at 46.1 µM] (inactive).

With `Brc1ccc(-c2nnc(-c3ccccc3)c(N3CCSCC3)n2)cc1`, the “activity change, negative = inhibition” value is 14.9% (inactive). For `O=[N+]([O-])c1ccc(-c2nnc(-c3ccccc3)c(N3CCOCC3)n2)cc1`, the “activity change, negative = inhibition” value was 3.38% (inactive). Still for that read-out and setting: as for `CC1CN(c2nc(-c3ccc(Br)cc3)nnc2-c2ccccc2)CC(C)N1` (stereo not given), the figure is -26.8% (inactive); as for `COc1ccc(CNC(=O)c2ccc(C(C)C)cc2)cc1`, -15.6% [at 46.1 µM] (inactive); as for `CCC1=Nc2ccccc2-c2nnc(SC)nc2O1`, 8.48% (inactive).

Consider `Clc1nc(NCC2CCCO2)c2[nH]cnc2n1` (stereo not given), for which the “activity change, negative = inhibition” value is -8.45% [at 46.1 µM] (inactive). For `OCCCNc1nc(-c2ccc(Cl)cc2)nnc1-c1ccccc1`, the “activity change, negative = inhibition” value is 5.49% (inactive). Still for that read-out and setting: as for `Cc1nnc(-c2ccccc2)[nH]c1=O`, the figure is -6.61% (inactive); as for `Nc1ccccc1-c1nnn(CC(=O)N2CCCc3ccccc32)n1`, -9.39% [at 46.1 µM] (inactive). The same measure, in the same setting: as for `Fc1ccc(Oc2nc(-c3ccccc3)nnc2C(F)(F)F)cc1`, the figure is 7.18% (inactive); as for `Cn1cnc2c(NCc3ccco3)ncnc21`, -18.5% [at 46.1 µM] (inactive).

On to `O=C(NCCc1cn2ccsc2n1)c1cccs1`, for which the “activity change, negative = inhibition” value was -7.46% [at 46.1 µM] (inactive). The same measure, in the same setting: as for `CC(C)Nc1nc(-c2ccccc2)nnc1-c1ccccc1`, the figure is -4.5% (inactive); as for `Clc1ccc(-c2nnc(-c3ccccc3)c(N3CCSCC3)n2)cc1`, -5.45% (inactive). On the same count and under the same terms, as for `COc1ccc(OC)c(-c2csc(N3CCC(c4ccccc4)CC3)n2)c1`, the figure is -26.4% (inactive); as for `CN1CCN(c2nc(-c3ccc(Br)cc3)nnc2-c2ccccc2)CC1`, 7.73% (inactive).

As to `FC(F)(F)c1cccc(Oc2nc(-c3ccccc3)nnc2C(F)(F)F)c1`, the “activity change, negative = inhibition” value was -15.9% (inactive). The same measure, in the same setting: as for `COC(=O)C1=C(C)NC(=O)/C1=C\c1cc(C)n(-c2ccccc2F)c1C`, the figure is -7.23% [at 46.1 µM] (inactive); as for `NC(=O)C1(N2CCCCC2)CCN(c2nc(-c3ccccc3)cs2)CC1`, -20.9% (inactive).

As for `O=S(=O)(NC1CCCc2ccccc21)c1cnc[nH]1` (stereo not given), the “activity change, negative = inhibition” value was -8.82% [at 46.1 µM] (inactive). Still for that read-out and setting: as for `COc1ccc(-c2csc(N3CCC(C(N)=O)(N4CCCCC4)CC3)n2)cc1`, the figure is -14.5% (inactive); as for `Clc1ccc(-c2nnc(-c3ccccc3)nc2-c2c[nH]c3ccccc23)cc1`, -2.01% (inactive). Turning to `CCOC(=O)c1c(-c2cccc(C)c2)csc1NC(=O)c1c(-c2ccccc2)noc1C`, the Potency is 355 nM (active). On to `c1coc(CNc2ncnc3nc[nH]c23)c1`, for which the “activity change, negative = inhibition” value is -14.9% [at 46.1 µM] (inactive). The same measure, in the same setting: as for `Clc1ccc(-c2nnc(-c3ccc(Br)cc3)c(N3CCSCC3)n2)cc1`, the figure is -12% (inactive); as for `COc1ccc(-c2csc(N3CCC(c4ccccc4)CC3)n2)cc1`, -4.14% (inactive). The same measure, in the same setting: as for `Cc1ccc(-c2nnc(-c3ccccc3)c(N3CCOCC3)n2)cc1`, the figure is 5.25% (inactive). Take `OCCCNc1nc(-c2ccc(Br)cc2)nnc1-c1ccc(Cl)cc1`: the “activity change, negative = inhibition” value is -28.5% (inactive). As for `O=c1[nH]c(=O)n(C2CCCO2)cc1Br` (stereo not given), the “activity change, negative = inhibition” value was 4.65% (inactive). On the same count and under the same terms, as for `Cc1ccc(C2c3c(oc4ccccc4c3=O)C(=O)N2CCCN2CCOCC2)o1` (stereo not given), the figure is -11.8% [at 46.1 µM] (inactive); as for `COc1nc(-c2ccc(Cl)cc2)nnc1C`, -25.9% (inactive). `CC(C)(C)n1nnnc1C(c1ccc2ncccc2c1)N1CCSCC1` (stereo not given): the “activity change, negative = inhibition” value was 26.6% [at 46.1 µM] (inactive). Still for that read-out and setting: as for `O=c1cc(N2CCN(c3cccc(Cl)c3)CC2)[nH]c(=O)n1C1CCCCC1`, the figure is -20.8% [at 46.1 µM] (inactive); as for `O=C(Cc1c(F)cccc1Cl)N1CCN(C(=O)c2ccco2)CC1`, -8.45% [at 46.1 µM] (inactive). On the same count and under the same terms, as for `Cc1ccc(-c2nnc(-c3ccccc3)c(-c3ccccc3)n2)cc1`, the figure is -6.17% (inactive); as for `O=C(NCc1cccs1)C(=O)NCC1OCCCN1S(=O)(=O)c1ccccc1` (stereo not given), 8.45% [at 46.1 µM] (inactive).

Turning to `Cc1ccc(C(=O)Cn2c3c(sc2=N)CCCC3)cc1`, the Potency was 7940 nM (active). Same read-out and setting: as for `O=C(Nc1ccc([N+](=O)[O-])cc1Cl)c1cc(Cl)ccc1O`, the figure is 708 nM (active). As for `COc1nc(-c2ccccc2)nnc1-c1ccccc1`, the “activity change, negative = inhibition” value was -17.3% [at 46.1 µM] (inactive).
